Source: PubChem BioAssay AID463173 (ICCB-Longwood Screening Facility, Harvard Medical School, 2010)
In all, about 52,000 compounds went through this assay and about 1,700 (3.3%) were called active. The entries come from a sample that favours actives as a whole. Unmarked numbers belong to inactive results. No stated cut-off is given here; in the data, active means survival mostly below about 52% (no sharp cut-off); inactive means mostly above about 56%.

tested on: Wild type; assay: S. aureus survival, RN4220 and DeltatarO strains – OD600, teichoic acid synthesis inhibitors, primary screen (AID 463173); conditions: S. aureus RN4220 wild type/DeltatarO growth, OD600, 18 h, hits give low values, screened at 18.75 µg/mL (by protocol)

Row | SMILES | survival
1 | COc1ccc(Cl)cc1-n1nnc(-c2nc(-c3ccc4c(c3)OCO4)no2)c1C | 71%
2 | Cc1[nH]c2ccccc2c1SCCNC(=O)c1ccc(F)cc1 | 64%
3 | CCN(CC)c1ccc(NC(=O)CCc2nc3cccnc3n2Cc2cccs2)c(C)c1 | 73%
4 | COc1ccccc1N1CCN(CC(=O)N2CCCC2)CC1 | 94%
5 | CC(C)CCN(Cc1ccco1)C(=O)c1cc2c(Cl)nc3ccccc3c2s1 | 77%
6 | O=S(=O)(Nc1cccc(-c2ccc(N3CCCCCC3)nn2)c1)c1ccc(F)cc1 | 55%
7 | CCCN(CCC)CC(O)Cn1cc(/C=C/C(=O)c2ccc(Br)cc2)c2ccccc21 (stereo not given) | 85%
8 | O=C(O)C1CCN(C(=O)c2ccc(-c3ccccc3)cc2)CC1 | 116%
9 | CCN1CCN(c2cc(C)c3cc(NC(=O)/C=C/c4cccc(OC)c4OC)ccc3n2)CC1 | 83%
10 | COc1ccc(OCC(=O)NC2CC(=O)N(c3cccc(OC)c3)C2)cc1 (stereo not given) | -3% (active)
11 | Cc1cccc(-c2noc(-c3ccc(NCc4cccnc4)c([N+](=O)[O-])c3)n2)c1 | 81%
12 | CC(=O)Nc1c(C)nn(-c2ccccc2)c1N1CCC(C(=O)Nc2cc(F)ccc2F)CC1 | 63%
13 | O=C(C1CCC(Cn2c(=O)c3sccc3n(Cc3ccccc3)c2=O)CC1)N1CCOCC1 (stereo not given) | 95%
14 | Cc1ccc(-c2nc(N3CCCC(C)C3)c3ccccc3n2)cc1 (stereo not given) | -2% (active)
15 | O=C(NCc1ccccc1)N(Cc1cccnc1)Cc1cc2cc3c(cc2[nH]c1=O)OCCO3 | 102%
16 | CCCOc1ccc(CNC(=O)Cn2cc3c(n2)-c2c(oc(C(=O)N4CCOCC4)c2C)CC3)cc1 | 96%
17 | O=C(COC(=O)c1cccc(NC(=O)c2ccc(Br)cc2)c1)c1ccc(Cl)cc1 | 93%
18 | Cc1ccc(C)c(CNC(=O)C2CCN(c3nc4ccccc4nc3C(F)(F)F)CC2)c1 | 88%
19 | COC(=O)C(C)n1nnc2sc(-c3ccccc3)cc2c1=O (stereo not given) | 88%
20 | COc1ccc(Nc2oc(/C=C/c3cc(OC)c(OC)c(OC)c3)nc2C#N)cc1 | 78%
21 | O=C(c1noc2c1CCCCC2)N1CCN(c2cccc(C(F)(F)F)c2)CC1 | -3% (active)
22 | Cc1ccc(Cn2c(=O)n(Cc3ccccc3)c(=O)c3c(C)c(C)sc32)cc1 | 83%
23 | CCCN(c1ccc(C(C)C)cc1)S(=O)(=O)c1ccc2c(c1)oc(=O)n2CC(=O)OCC | 73%

Row | SMILES | survival
24 | COc1ccc(-c2nc3ccccc3o2)cc1NC(=O)Cc1ccc(Cl)cc1 | 68%
25 | CC(C)(C)CC(=O)NCC(c1ccc2c(c1)OCO2)N1CCOCC1 (stereo not given) | 73%
26 | Cc1ccc(-n2cc(-c3ccccc3)c3c(N4CCCCC4)ncnc32)cc1 | 80%
27 | COc1ccc(NC(=O)c2cc3c(=O)n(Cc4ccco4)ccc3nc2C)c(OC)c1 | 88%
28 | CCOCCn1ccc2c(OCC(=O)Nc3ccc(C(N)=O)cc3)cccc2c1=O | 32%
29 | O=C(NCCc1csc(-c2cccc(F)c2)n1)c1ccco1 | 69%
30 | CCOc1cc(CNc2ccc(C(=O)O)cc2)ccc1OCc1ccccc1 | 57%
31 | CCOc1ccc(S(=O)(=O)NCC(c2ccco2)S(=O)(=O)c2ccc(F)cc2)cc1 (stereo not given) | 90%
32 | CCc1ccc(-n2nc3ccc(NC(=O)COc4ccc(OC)cc4)cc3n2)cc1 | 95%
33 | O=S1(=O)c2ccccc2N(Cc2ccccc2)c2ccccc21 | 69%
34 | CC(C)C(NS(=O)(=O)c1cccc2cccnc12)C(=O)Nc1ccc(OC(F)(F)F)cc1 (stereo not given) | 100%
35 | CCC(C(=O)Nc1ccc(C(C)=O)cc1)n1cnc2nc3c(cc2c1=O)CCCC3 (stereo not given) | 63%
36 | CCc1ccc(N2CC(c3nnc(NC(=O)c4ccco4)s3)CC2=O)cc1 (stereo not given) | 78%
37 | CCCS(=O)(=O)NCCc1sc2nc(-c3ccc(F)cc3)nn2c1C | 60%
38 | Cc1c(-c2cccc(NC(=O)C(C)(C)C)c2)nc2ncccn12 | 71%
39 | CC(=O)Nc1c(C)nn(-c2ccccc2)c1N1CCC(C(=O)Nc2ccc(C)cc2Cl)CC1 | 71%
40 | CCc1ccc(NC(=O)CSc2nc(C)c(C(=O)Nc3ccccc3)c(-c3ccc(OC)c(OC)c3)c2C#N)cc1 | 85%
41 | CCOc1ccccc1CN1CCc2nc(N3CCN(C)CC3)ncc2C1 | -4% (active)
42 | COC(=O)C1CCN(S(=O)(=O)c2ccc(OC)cc2)CC1 | 102%
43 | CC(C)(C)c1ccccc1NC(=O)CSc1nc(-c2cccs2)cc(C(F)(F)F)n1 | 10% (active)
44 | O=C(O)c1cc(-c2ccccc2)nn1Cc1ccccc1 | 68%
45 | COc1ccc(-c2nnc(SCC(=O)Oc3cc(C)ccc3C)o2)cc1 | 86%
46 | CCc1ccc(CNC(=O)c2ccc3c(c2)nc2n3CCOC2)cc1 | 111%

Row | SMILES | survival
47 | CCOC(=O)c1cccc(NC(=O)C2(S(=O)(=O)c3ccc(C)cc3)CC2)c1 | 84%
48 | CCc1ccc(NC(=O)CN(c2ccc(C)cc2)S(=O)(=O)c2c(C)nn(C)c2C)cc1 | 76%
49 | CC(C)CC(=O)n1nc(-c2ccco2)nc1NCc1ccc(Cl)cc1 | 83%
50 | COC(=O)c1sc2cccc(F)c2c1S(=O)(=O)N1CCN(c2cccc(C)c2)C(C)C1 (stereo not given) | 87%
51 | O=C(CN1C(=O)CCn2nc(-c3ccccc3)cc21)NCc1ccc(Cl)cc1 | -3% (active)
52 | COc1cc2c(cc1OC)C(COc1ccccc1OC)N(C(=O)c1ccccc1OC)CC2 (stereo not given) | 73%
53 | COCCc1nn2c(=O)cc(COC(=O)c3ccccc3C)nc2s1 | -6% (active)
54 | Cc1ccc(Cn2c(C(=O)O)c(CNC3CCCC3)c3ccc(C)cc32)cc1 | 83%
55 | CCOc1cc(CNc2ccc(O)cc2)cc(Cl)c1OCc1ccccc1 | -5% (active)
56 | COc1ccc(NCc2nc3ccccc3n2CCOc2ccc(C)cc2)cc1 | -18% (active)
57 | CC(C)(C)OC(=O)N1CCC(c2nnc(SCc3ccccc3F)o2)CC1 | 73%
58 | CCOC(=O)CSc1nc2c(sc3ccccc32)c(=O)n1CCO | -6% (active)
59 | Cc1ccc(CCNC(=O)c2nn(C)c3c2CSc2ccccc2-3)cc1 | 90%
60 | COc1ccc(OCCCn2c(C)nc3cc(C)c(C)cc32)cc1 | 67%
61 | O=C(NCCc1nc2ccccc2n1Cc1ccc(Cl)cc1Cl)c1ccco1 | 76%
62 | Cc1oc(-c2ccc(C(=O)Nc3cccc(C(F)(F)F)c3)cc2)nc1CSc1ccccc1 | 57%
63 | Cc1cccc(-n2ncc(C(=O)Nc3ccc4c(c3)OCO4)c2C2CCN(C(=O)OC(C)(C)C)CC2)c1 | 89%
64 | Cc1ccc2[nH]c(=O)c3cc(C(=O)N(CCCOC(C)C)Cc4ccco4)sc3c2c1 | 71%
65 | CCOC(=O)c1c(C)[nH]c(C)c1S(=O)(=O)N1CCC(C(=O)Nc2ccc(C)c(Cl)c2)CC1 | 63%
66 | Cc1ccccc1C(=O)Nc1ccccc1-c1nc(-c2ccccc2)no1 | 95%
67 | O=C(CSc1ccc2nnc(CCNS(=O)(=O)c3ccccc3)n2n1)Nc1ccccc1C(F)(F)F | 107%
68 | CC1=C(C(=O)Nc2ccc(C)cc2C)C(c2cccs2)n2nc(SCc3cccc(C)c3)nc2N1 (stereo not given) | 126%
69 | COc1cccc(C2C(C(=O)Nc3ccc(C)cc3C)=C(C)Nc3c(C(=O)Nc4cccc(C)c4)cnn32)c1OC (stereo not given) | 78%

Row | SMILES | survival
70 | Cc1ccc(-n2ncc3c(Nc4cccc(C)c4C)ncnc32)cc1 | 78%
71 | Cc1cc(NC(=O)CSc2nc(-c3cccc(F)c3)nc3c2c(=O)n(C)c(=O)n3C)no1 | 68%
72 | Cc1nc2c(C(=O)NCc3ccccc3Cl)cnn2c(C)c1Cc1ccccc1 | 85%
73 | COc1cccc(-c2cnc(NCc3ccccc3Cl)n2C)c1 | 70%
74 | CCc1cccc(C)c1NC(=O)CN1CCCN(Cc2ccccc2Cl)S1(=O)=O | 14% (active)
75 | Cc1ccccc1Cn1cc(CCC(=O)NC(C)c2ccccc2)c2ccccc21 (stereo not given) | 84%
76 | COc1ccccc1C(=O)Nc1ccccc1OCc1cc(=O)n2ccccc2n1 | 92%
77 | COc1ccc(-c2noc(-c3ccc(NCCc4ccccc4)c([N+](=O)[O-])c3)n2)cc1 | 84%
78 | Cc1ccc(C(=O)Nc2ccccc2)cc1S(=O)(=O)Nc1ccc(Br)cc1 | 7% (active)
79 | CCN(c1ccccc1)S(C)(=O)=O | 101%
80 | CCOc1ccc2c(c1)c(=O)c(C(=O)c1ccc3c(c1)OCO3)cn2Cc1cccc(F)c1 | 91%
81 | O=C(Nc1cc(C(F)(F)F)ccc1Cl)c1cnn(-c2ccccc2)c1-n1cccc1 | -3% (active)
82 | CN(Cc1ccccc1)C(=O)C1CCC(CNS(=O)(=O)c2ccc3c(c2)CCCC(=O)N3)CC1 (stereo not given) | 131%
83 | CCCNC(=O)CCSc1nc(-c2ccc3c(c2)OCO3)cc(C(F)(F)F)n1 | 84%
84 | CCC(C)NC(=O)c1c(C)oc2nc(C)nc(N3CCOCC3)c12 (stereo not given) | 88%
85 | CCc1cccc(C)c1NS(=O)(=O)c1ccc(-n2cccn2)cc1 | 128%
86 | CCOCCCNC(=O)C(c1ccccc1)N(Cc1ccc2c(c1)OCO2)C(=O)c1ccc(NC(C)=O)cc1 (stereo not given) | 70%
87 | Cc1ccc2nc(-c3ccc(Cl)c(NC(=O)c4ccc(Br)o4)c3)oc2c1 | 69%
88 | CCOC(=O)c1cnc2ccc(OC)cc2c1Nc1ccc(OCc2ccccc2Cl)cc1 | 6% (active)
89 | COc1cc(-c2nc(Cn3nnc(C(=O)Nc4cc(C)cc(C)c4)c3C)c(C)o2)cc(OC)c1OC | 70%
90 | Cc1cc(C)cc(OCCn2c(C3CC(=O)N(c4ccccc4Cl)C3)nc3ccccc32)c1 (stereo not given) | 97%
